Broadly, the inhibition is the drop in the measured response relative to a control, in per cent.

Here are results for 94 compounds from PubChem BioAssay AID2315 (National Center for Advancing Translational Sciences (NCATS), 2010).

Out of some 290,000 compounds screened, about 27,000 (9.3%) were called active. Cut-off read from the data, not from the text of the source: active = inhibition mostly above about 28% (no sharp cut-off); inactive = mostly below about 43%. Only a selection was taken, and actives are over-represented in it overall.

A short description of the test: A qHTS for Small Molecule Inhibitors of Shiga Toxin. Note: 0% is about no effect. The conditions noted are these: Vero cells, Shiga toxin protein synthesis inhibition reporter; at 38.7 µM, hits give high values. For orientation: In qHTS, concentration-response curves come from the screen itself.
`CC1(C)CC(=O)C2=C(C1)Nc1cc(C(=O)c3ccccc3)ccc1NC2c1ccccn1` (centres undefined): the inhibition was -5.56% (inactive).
With `O=C(C(=O)N1CCc2ccccc2C1)N1CCc2ccccc2C1` the figure was 8.23% (inactive); with `Cc1cccc(CSc2ccc(-c3cccs3)nn2)c1`, 36.9% (active).
As to `COc1ccc(CCNC(=S)N2CCN(S(=O)(=O)c3ccc(Cl)cc3)CC2)cc1`, the inhibition is -14.7% (inactive).
Regarding `CSc1ccccc1NC(=O)c1ccc2c(c1)CCN2S(C)(=O)=O`, the inhibition is 38.2% (active).
In the case of `COCCNC(=O)COc1ccccc1C` it was -1.68% (inactive).
Consider `C=CCc1c(C)nc2cc(-c3ccccc3)[nH]n2c1=O`, for which the inhibition is 45.5% (active).
With `Cc1c(C(=O)N2CCN(c3ccc(F)cc3)CC2)oc2c1C(=O)CCC2` the figure was -4.3% (inactive); with `O=c1oc2ccccc2cc1-c1csc(Nc2ccc(O)cc2)n1`, 111% (active); with `CCCNC(=O)N1CCC(c2ccc3c(c2)OCO3)CC1`, -2.98% (inactive).
With `CCCCSCCCNC(=O)C1CCC(CNS(=O)(=O)c2ccc(NC(C)=O)cc2)CC1` (centres undefined) the figure was -4.92% (inactive); with `O=C1N/C(=C/c2cccn2-c2ccccc2)C(=O)N1c1cccc(Cl)c1`, 60.1% (active).
In the case of `CC(=O)N1CCOc2ccc(S(=O)(=O)N3CCN(c4cccc(C(F)(F)F)c4)CC3)cc21` it was -3.75% (inactive); in that of `O=C(O)CSc1nnc(-c2ccc3c(c2)OCO3)n1-c1ccccc1`, 37% (inactive); in that of `Cc1cc(C)cc(OCC(=O)Nc2cc(NC(=O)COc3cc(C)cc(C)c3)cc(C(=O)O)c2)c1`, -3.47% (inactive).
As for `Cc1nn(-c2ccccc2)c(Cl)c1/C=N/NC(=O)c1nn(C)cc1[N+](=O)[O-]`, the inhibition is 31.8% (inactive).
With `COc1ccc(NC(=O)CCN2CCCC2)c(OC)c1` the figure was -1.84% (inactive); with `CN(C)c1ccc(/C=N/NC(=O)c2ccc(Cn3cc(Br)cn3)o2)cc1`, 73.5% (active).
In the case of `Cc1cccc(N(C(=O)Cn2nnc(-c3ccc(C)o3)n2)C(C(=O)NC2CCCC2)c2ccncc2)c1` (centres undefined) it was -3.72% (inactive); in that of `CS(=O)(=O)N1CCN(CC(=O)NC2CCCC2)CC1`, -2.76% (inactive); in that of `COc1ccc(S(=O)(=O)Nc2ccc(O)c(Sc3nc4ccccc4s3)c2)cc1`, -14.7% (inactive).
As for `Cc1cccc2c1N(CCOc1ccccc1)C(=O)C2=O`, the inhibition is -13.4% (inactive).
On to `Cc1ccc(NC(=O)c2csc3c2CCCC3)cc1`, for which the inhibition was 110% (active).
In the case of `O=C(O)C1CCCN1C1=NS(=O)(=O)c2ccccc21` (centres undefined) it was -13.3% (inactive).
In the case of `Cn1c(=O)[nH]c(=O)c2c1nc(N1CCN(C(c3ccccc3)c3ccccc3)CC1)n2CCO` it was -11.3% (inactive); in that of `COc1ccc(S(=O)(=O)NCC(=O)NCc2cc(=O)n(C)c(=O)n2C)cc1F`, -4.87% (inactive); in that of `O=C(CSc1ncccn1)NC(=O)NCc1ccccc1`, 34.2% (inactive).
In the case of `Cc1ccc(NC(=O)NC(=O)N(C2CCCCC2)S(=O)(=O)c2ccccc2)cc1` it was 0% (active).
As to `COc1ccccc1N(C)C(=O)c1cc(S(=O)(=O)N2CCc3ccccc32)cn1C`, the inhibition is 8.5% (inactive).
As for `COc1ccc(C(=O)Nc2ccccc2C(=O)NCc2ccco2)cc1`, the inhibition is 55.1% (active).
On to `O=C(CSc1nnc2ccccn12)c1ccccc1`, for which the inhibition is 74.7% (active).
With `CCOC(=O)C1=C(c2ccccc2)NC(=S)NC1c1ccc(Cl)cc1` (centres undefined) the figure was -13.4% (inactive); with `O=C(CCc1ccccc1)Nc1ccnn1C1CCN(Cc2ccc(OCCO)cc2)CC1`, 27.8% (inactive).
With `COC(=O)c1ccc(NC(=O)CSc2nncc3ccc(OC)c(OC)c23)cc1` the figure was -11.5% (inactive).
With `O=C(O)c1ccccc1CSc1nc2ccccc2s1` the figure was 70.7% (active); with `COC(=O)/C(NC(C)=O)=C(\C)c1ccc(Cl)cc1`, -4.26% (inactive).
As to `COc1ccc(CNC(=O)C(C)NCc2ccccc2Cl)cc1` (centres undefined), the inhibition was -9.04% (inactive).
In the case of `COc1cc(SC)ccc1C(=O)NCCOc1ccccc1Cl` it was 72.6% (active).
In the case of `CCOc1ccc(N(CC(=O)Nc2ccccc2F)S(=O)(=O)c2c(C)[nH]c(=O)[nH]c2=O)cc1` it was -4.99% (inactive); in that of `CCOC(=O)C1CCCN(S(=O)(=O)c2ccc(-n3cnnn3)c(C)c2)C1` (centres undefined), -3% (inactive); in that of `Cn1cnc2c1c(=O)n(Cc1ccccc1C#N)c(=O)n2C`, -8.82% (inactive).
As to `COc1ccccc1N1CCN(c2ncnc3sc(C)c(-c4ccccc4)c23)CC1`, the inhibition was 54.8% (inactive).
For the compound `COc1ccc2c(c1)c(C(=O)N/N=C/c1cccs1)c(C)n2C`, the inhibition was -4.44% (inactive).
In the case of `COc1ccc(CCNC(=O)C2CCCN(S(=O)(=O)c3ccc(OC)cc3)C2)cc1` (centres undefined) it was 2.44% (inactive); in that of `Cc1ccc(CN(C)Cc2cc(=O)oc3cc(C)c(Cl)cc23)cc1`, 7.75% (inactive); in that of `O=C(NCCN1CCOC1=O)C1CCC(=O)N(CCc2ccc(Cl)cc2)C1` (centres undefined), -3.56% (inactive).
In the case of `Cc1cc2occ(CC(=O)NNC(=O)c3ccccc3F)c2cc1C` it was 18% (inactive); in that of `COc1ccc(OCCCn2cccc2/C=C2/C(=N)N3OC(C)=CC3=NC2=O)cc1`, 47.7% (active); in that of `Cc1cc(=O)oc2cc(OCC(=O)N3CCN(c4ccc(F)cc4)CC3)c(Cl)cc12`, -2.97% (inactive).
Turning to `COc1cccc(CN(C)CC2CCCN(CCc3ccc(Cl)cc3)C2)c1OC` (centres undefined), the inhibition is -3.67% (inactive).
With `CCn1c2ccc(F)cc2c2nnc(SCCN3CCOCC3)nc21` the figure was -3.64% (inactive); with `Cc1ccc(N2C(=O)C3C4C=CC(CC4)C3C2=O)cc1Cl` (centres undefined), 6.23% (inactive); with `O=C(NC(=S)Nc1ccccc1C(=O)O)c1ccc(-c2ccc(Br)cc2)o1`, 125% (active).
On to `CCCCC(C(=O)NC(C)(C)C)N(Cc1ccccc1)C(=O)c1snc(C(N)=O)c1N` (centres undefined), for which the inhibition is -1.85% (inactive).
In the case of `CCOc1ccccc1NC(=O)Cn1ncc2ccc([N+](=O)[O-])cc21` it was -3.64% (inactive); in that of `COc1ccc(OC)c(NC(=O)CSc2nc(-c3ccccc3)cc(=O)[nH]2)c1`, -4.35% (inactive); in that of `COc1ccccc1N1N=C(c2cccs2)CC1c1ccccc1` (centres undefined), 36.3% (active).
Consider `Cc1ccccc1N1CCN(C2CCCN(C(=O)c3ocnc3C)C2)CC1` (centres undefined), for which the inhibition was -9.46% (inactive).
With `COc1ccccc1OCCn1c(SCC(N)=O)nc2ccccc21` the figure was -12.1% (inactive).
With `COc1ccc(Cc2cc(-c3ccc(F)cc3)n[nH]c2=O)cc1`, the inhibition was 41.9% (active).
Turning to `Cc1cc2ncn(CCCCOc3ccccc3)c2cc1C`, the inhibition is -3.93% (inactive).
With `Cc1cc(C)c(OCC(=O)N(Cc2cccs2)C2CCS(=O)(=O)C2)c(C)c1` (centres undefined) the figure was 12.7% (inactive); with `CCc1nn(CCCC(=O)Nc2ccc(C)c(C)c2)c(=O)c2cc3occc3n12`, -3.08% (inactive); with `Cc1ccc(CNC(=O)CCS(=O)(=O)c2ccc3c(c2)CC(C)N3C(=O)C2CC2)o1` (centres undefined), 32.1% (inactive).
As to `O=S(=O)(c1cccc(Cn2nnc(-c3ccc(F)cc3)n2)c1)N1CCOCC1`, the inhibition is -6.53% (inactive).
In the case of `Cc1nn(C(C)(C)C)c(OC(=O)CC(C)C)c1S(=O)(=O)c1ccccc1` it was -3.07% (inactive); in that of `O=C(Nc1ccc2oc(-c3ccc4ccccc4c3)nc2c1)c1cccs1`, 80.9% (active).
Regarding `O=C(O)c1ccccc1C(=O)Nc1ccccc1[N+](=O)[O-]`, the inhibition is 0.458% (inactive).
In the case of `CCOC(=O)COn1c(=O)c(-c2ccc(OCC)cc2)[n+]([O-])c2ccccc21` it was 44.1% (inactive).
In the case of `CSc1ccc(C#N)cc1NC(=O)c1cccc(Cl)c1` it was -14.6% (inactive); in that of `Oc1ccc(Cl)cc1C1C=C(c2ccc3c(c2)OCO3)NC(c2ccc(F)c(Br)c2)N1` (centres undefined), 93.1% (active).
As for `Cn1c(SCC(=O)c2cccs2)nnc1-c1ccco1`, the inhibition is 58.7% (active).
With `Cc1ccc(F)c(NC(=O)CCOc2ccccc2C)c1` the figure was 2.89% (inactive); with `C#CCOc1ccc(/C=C2/C(=O)ON=C2C)cc1OCC`, 13.8% (inactive); with `COc1ccccc1NC(=O)C1CCCN(c2cc(C)nc3ncnn23)C1` (centres undefined), 2.25% (inactive).
`O=C(Nc1ccccc1N1CCN(C(=O)c2ccccc2)CC1)c1ccco1`: the inhibition was 9.04% (inactive).
In the case of `CCCCc1cc(=O)oc2c(C)c(OCC(=O)N3CCC(C(N)=O)CC3)ccc12` it was 6.85% (inactive); in that of `CCc1nn(CC(=O)N2CCN(CC)CC2)c(=O)c2cccn12`, -0.821% (inactive).
For `CCCCOc1ccc(-c2nnc(-c3ccco3)o2)cc1`, the inhibition is 85.9% (active).
As for `CCc1nnc(NC(=O)CCC(=O)N2CCN(c3cc(C)ccc3C)CC2)s1`, the inhibition is 2.43% (inactive).
In the case of `Cc1ccccc1Nc1nc(N)nc(CSc2nnc3ccccn23)n1` it was 37.1% (inactive); in that of `O=c1oc2ccccc2cc1-c1cn(-c2ccccc2)c(=S)[nH]1`, 24.5% (inactive).
With `Cc1cc(=O)[nH]c(N/N=C/c2ccc3c(c2)OCCO3)n1` the figure was 44.5% (active).
In the case of `COc1cccc(CNc2nc(C(F)(F)F)nc3ccccc23)c1` it was -1.59% (inactive).
Turning to `CN(C)S(=O)(=O)c1ccc(N2CCCC2)c(C(=O)Nc2cccc(F)c2)c1`, the inhibition was -10.4% (inactive).
In the case of `CCCCCCN=C(CC)c1c(O)n(CCCC)c(=O)[nH]c1=O`, the inhibition was -8.53% (inactive).
Take `CCOC(=O)Cn1c(=O)sc2cccc(Cl)c21`: the inhibition was -13.7% (inactive).
In the case of `Cc1cccc(N2CCN(C(=O)c3cccc(S(=O)(=O)N4CCc5ccccc5C4)c3)CC2C)c1` (centres undefined) it was -8.81% (inactive); in that of `CCCCNC(=O)Nc1c(C)cc(SC#N)cc1C`, 12.6% (inactive).
In the case of `O=C(CSc1nc2nccnc2c(=O)n1Cc1cccs1)Nc1ccccc1F` it was 18.1% (inactive); in that of `Cc1ccc(OS(=O)(=O)c2ccc(-c3csc(C)n3)s2)c(C)c1`, -11.1% (inactive); in that of `Cc1cc(C)nc(SCc2cn3c(C)cc(C)nc3n2)n1`, 2.5% (inactive).
Regarding `O=C(NC1CCCC1)C(c1c(F)cccc1Cl)N(C(=O)c1csnn1)C1CC1` (centres undefined), the inhibition is -2.62% (inactive).
For the compound `Cc1cccc(C)c1N1C(=O)CN(Cc2ccccc2)C1=S`, the inhibition was -4.26% (inactive).
